Measured values: PubChem BioAssay (EPA / NIEHS)
Inconclusive results are not listed. Active and inactive are the calls of the source. The calls were made as follows: active = hit-call score of the fitted dose curve at least 0.9, where 1 is the maximum; inconclusive = response in the unintended direction; inactive = score below 0.9.

Assay: ATG_M_19_TRANS: Attagene TRANS-FACTORIAL HepG2 Assay for M19 Transcription Factor (Internal Marker) (AID 2282974)
Conditions: HepG2 Attagene TRANS-FACTORIAL M19 internal marker reporter
Experimental: ATG_TRANS is a cell-based, multiplexed-readout assay that uses HepG2, a human liver cell line, with measurements taken at 24 hours after chemical dosing in a 24-well plate.ATG_M_19_TRANS is one of 30 assay component(s) measured or calculated from the ATG_TRANS assay. It is designed to make measurements of mRNA induction, a form of inducible reporter, as detected with fluorescence intensity signals by Reverse transcription polymerase chain reaction (RT-PCR) and Capillary electrophoresis technology.Data from the assay component ATG_M_19_TRANS was analyzed into 1 assay endpoint. This assay endpoint, ATG_M_19_TRANS, was analyzed in the positive analysis fitting direction relative to DMSO as the negative control and baseline of activity. Using a type of inducible reporter, measures of mRNA for gain-of-signal activity can be used to understand the background control at the transcription factor-level as they relate to the gene . Furthermore, this assay endpoint can be referred to as a secondary readout, because this assay has produced multiple assay endpoints where this one serves a background control function. To generalize the intended target to other relatable targets, this assay endpoint is annotated to the background measurement intended target family, where the subfamily is internal marker.
Human liver HepG2 cells are transiently transfected with multiple reporter transcription units (MRTUs) in 6-well plates using FuGene 6 reagent (Roche; 3 ml FuGene/1 mg DNA). The MRTU constructs are regulated by a cis-regulating element (promoter). […] A major difference between the CIS and TRANS system is that in CIS activities of endogenous TFs are measured, whereas the TRANS assay evaluates changes in activities of exogenous, chimeric NR-Gal4 proteins. […] At the end of 24 hour incubation, total RNA was isolated using TriZol reagent (Invitrogen). The isolated RNA is then reverse-transcribed using oligo(dT) primer and Mo-MLV reverse transcriptase (Invitrogen) with DNAse I (Ambion) treatment for 30 min. The one-tenth of the produced cDNA was amplified by PCR using Taq DNA polymerase (Invitrogen) and two reporter sequence-specific primers. The PCR products were fluorescently labeled by primer extension with 6-arboxyfluorescein (6-FAM) 5'-labeled reporter sequence-specific primer (2 min at 95 C, 20 s at 68 C and 10 min at 72 C) and these products were digested with 5U of HpaI (New England Biolabs) for 2h at 37 C. The fragments were purified using Qiaquick PCR columns (Qiagen), analyzed on an ABI 3130xL genetic analyzer (Applied Biosystems) with peak positions identified by using a set of X-rhodamine (ROX)-labeled MapMarker1000 molecular weight standards (BioVentures). The raw capillary electrophoresis data was processed using Attagraph software (Attagene).

Q: Which outcome does the source give for `CCCCCCCCOC(C)=O` here?
A: The outcome was “inactive”.

Q: For `[Cu+]`, which outcome is on record?
A: The outcome was “inactive”.

Q: Which outcome does the source give for `C=CC(O)CCCCC` (stereo not given) here?
A: The outcome was “inactive”.

Q: With `CCCCCCCCCO` as the molecule, how does the outcome read?
A: The outcome was “inactive”.

Q: With `C=C(C)C(=O)OCCC[Si](OC)(OC)OC` as the molecule, how does the outcome read?
A: The outcome was “inactive”.

Q: Which outcome does the source give for `CCCCOCC(C)OCC(C)O` (stereo not given) here?
A: The outcome was “inactive”.

Q: For `O=C1OC2(c3ccc(O)cc3Oc3cc(O)ccc32)c2ccccc21`, which outcome is on record?
A: Its outcome is “inactive”.

Q: Which outcome does the source give for `CC(C)(C)c1cc(CCC(=O)OCCSCCOC(=O)CCc2cc(C(C)(C)C)c(O)c(C(C)(C)C)c2)cc(C(C)(C)C)c1O` here?
A: Its outcome is “inactive”.

Q: Which outcome does the source give for `COc1ccc(C(C)=O)cc1` here?
A: The outcome was “inactive”.

Q: With `CC1=CCC(C(C)(C)O)CC1` (stereo not given) as the molecule, how does the outcome read?
A: The outcome was “inactive”.

Q: Which outcome does the source give for `CC(=O)C1=C(C)[C@@H]2C[C@@]3(C1)[C@H](C)CC[C@H]3C2(C)C` here?
A: The outcome was “inactive”.

Q: With `O=C(OCc1ccccc1)c1ccccc1O` as the molecule, how does the outcome read?
A: The outcome was “inactive”.

Q: Which outcome does the source give for `C1COCO1` here?
A: Its outcome is “inactive”.

Q: Which outcome does the source give for `CCC(C)COC(=O)CC(C)C` (stereo not given) here?
A: Its outcome is “inactive”.

Q: With `O=S1(=O)CC=CC1` as the molecule, how does the outcome read?
A: Its outcome is “inactive”.

Q: Which outcome does the source give for `NC(N)=NC(N)=NCCc1ccccc1` here?
A: Its outcome is “inactive”.

Q: Which outcome does the source give for `CC(=O)OC/C=C(C)/C=C/C=C(C)/C=C/C1=C(C)CCCC1(C)C` here?
A: Its outcome is “inactive”.

Q: For `C=COCC1CCC(COC=C)CC1` (stereo not given), which outcome is on record?
A: The outcome was “inactive”.

Q: Which outcome does the source give for `O=C1OCc2ccccc21` here?
A: The outcome was “inactive”.

Q: With `CC(=O)CC(C)(C)C1CCCCC1` as the molecule, how does the outcome read?
A: The outcome was “inactive”.

Q: With `CCCCCC1CCC(=O)O1` (stereo not given) as the molecule, how does the outcome read?
A: Its outcome is “inactive”.

Q: With `OC[C@H]1O[C@@H](O[C@H]2[C@H](O)[C@@H](O)[C@H](O)O[C@@H]2CO)[C@H](O)[C@@H](O)[C@H]1O` as the molecule, how does the outcome read?
A: Its outcome is “inactive”.

Q: For `CCCCCC(=O)O[C@]1(C(C)=O)CC[C@H]2[C@@H]3CCC4=CC(=O)CC[C@]4(C)[C@H]3CC[C@@]21C`, which outcome is on record?
A: Its outcome is “inactive”.

Q: With `CCOC(=O)CCCCCCCCC(=O)OCC` as the molecule, how does the outcome read?
A: Its outcome is “inactive”.

Q: For `CCCCCCOc1ccc(O)cc1`, which outcome is on record?
A: Its outcome is “inactive”.

Q: Which outcome does the source give for `OCC=Cc1ccccc1` here?
A: Its outcome is “inactive”.

Q: For `C1=COCCC1`, which outcome is on record?
A: Its outcome is “inactive”.

Q: With `CCC=C(C)C=O` as the molecule, how does the outcome read?
A: Its outcome is “inactive”.

Q: Which outcome does the source give for `CC1(C)[C@H](C=C(Cl)Cl)[C@H]1C(=O)OCc1cccc(Oc2ccccc2)c1` here?
A: The outcome was “inactive”.

Q: With `CC1=CCC(=C(C)C)CC1` as the molecule, how does the outcome read?
A: Its outcome is “inactive”.

Q: For `CC/C(=C(\c1ccccc1)c1ccc(OCCN(C)C)cc1)c1ccccc1`, which outcome is on record?
A: Its outcome is “inactive”.

Q: With `CC(=O)c1cccnc1` as the molecule, how does the outcome read?
A: Its outcome is “inactive”.

Q: For `CC(CO)(CO)[N+](=O)[O-]`, which outcome is on record?
A: Its outcome is “inactive”.

Q: For `CC(=O)OC(C)(C)C`, which outcome is on record?
A: Its outcome is “inactive”.

Q: Which outcome does the source give for `CC(C)C(=O)c1ccccc1` here?
A: Its outcome is “inactive”.

Q: Which outcome does the source give for `CC(C)CCCC(C)(C)O` here?
A: Its outcome is “inactive”.

Q: For `CCOC(=O)CC(C)C`, which outcome is on record?
A: The outcome was “inactive”.

Q: For `C=CC(=O)OCCCCCC`, which outcome is on record?
A: Its outcome is “inactive”.

Q: For `CC(=O)C1C(=O)C=C(C)OC1=O` (stereo not given), which outcome is on record?
A: Its outcome is “inactive”.

Q: Which outcome does the source give for `CC/C=C\CCOC(=O)C(C)C` here?
A: Its outcome is “inactive”.
